# Bioassay records: PubChem, several laboratories
# Shown are actives, neighbours in structure and some others; about 4.6% of the full set was active somewhere.
# tim23-1 inh – growth inhibitors of tim23-1 mutant yeast; S. cerevisiae tim23-1 growth, BacTiter-Glo luminescence, 24 h; inhibition, % at 20 µM; 330,000 tested, 1.3% active; AID 463212;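 active = growth inhibition of the mutant yeast at or above 50%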;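 note: temperature-sensitive mutant grown at 25 °C; plate controls were DMSO-treated mutant yeast for no effect and medium wells lacking yeast for full effect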
# PfHsp90 yeast 2 – growth inhibition of yeast expressing Plasmodium Hsp90. S. cerevisiae expressing PfHsp90, BacTiter-Glo ATP, 48 h; yeast lacking PDR1 and PDR3 efflux regulators. 310,000 tested, 0.32% active. inhibition, % at 9.4 µM;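 active = every replicate shows inhibition above about 80%, whatever the replicate mean, limit read from the data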;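 note: 0% = DMSO neutral controls and 100% = 20 µM radicicol positive controls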
# NLRP3 yeast inh – blocks the NALP3 inflammasome reconstituted in yeast. Yeast reconstituted NLRP3/ASC/caspase-1, beta-gal luminescence, 24 h. inhibition, % at 10 µM. 330,000 tested, 0.39% active;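 active = inhibition of 50% or more; inactive = inhibition below 50%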;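 note: plate controls were induced DMSO wells for no effect and uninduced yeast grown without galactose for full effect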
# tim10-1 inh – tim10-1 yeast growth inhibition; inhibition, % at 20 µM; AID 463190; S. cerevisiae tim10-1 ts strain growth, BacTiter-Glo, 24 h; 330,000 tested, 2.2% active;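 active = inhibition of at least 40%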;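 note: mutant grown at 25 °C; 0% = DMSO wells with yeast and 100% = wells holding no yeast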
# SKKanGAS inh – blocks kanamycin growth of S. pyogenes SKKanGAS strain | BacTiter-Glo, 6 h | AID 1662 | 300,000 tested, 1.3% active | inhibition, % at 7.5 µM;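 active = mean replicate score, as percent of positive control median, at least 50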;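 note: strain carries kanamycin resistance gene driven by streptokinase promoter and grows in 40 µg/ml kanamycin; loss of luminescence reflects streptokinase promoter inhibition or plain growth inhibition; 0% = median of DMSO wells and 100% = positive control at its reference dose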
# TIM10 inh – TIM10 yeast growth inhibition | 330,000 tested, 1.4% active | S. cerevisiae TIM10 strain growth, BacTiter-Glo luminescence, 24 h | AID 463195 | inhibition, % at 10 µM;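 active = inhibition of 40% or more at the single tested concentration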;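 note: wild-type TIM10 isogenic control strain grown at permissive 25 °C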
# tim10-1 confirm – confirmation of tim10-1 mutant yeast growth inhibitors; shares compounds with tim10-1 inh; S. cerevisiae tim10-1 ts strain growth, BacTiter-Glo, 24 h; inhibition, % at 20 µM; 7,400 tested, 56% active;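 active = inhibition of yeast growth at or above a set limit in either of two repeat tests at 20 µM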;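 note: tim10-1 mutant grown at permissive 25 °C to find synthetic lethal compounds; 0% = DMSO yeast wells and 100% = medium wells without yeast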
# * marks the source's active call; other numbers are inactive results; nt = not tested or not shown; ! = not confirmed by another sample.
SMILES,tim23-1 inh,PfHsp90 yeast 2,NLRP3 yeast inh,tim10-1 inh,SKKanGAS inh,TIM10 inh,tim10-1 confirm
O=C(Cn1nc(Cl)nc1Cl)c1ccc(F)cc1,4,-22,-3,-9,-14,3,nt
C=Cn1cc[n+](CC(=O)c2ccc(-c3ccccc3)cc2)c1,-84,-6,13,-17,-3,-117,nt
COC(=O)/C=C/C(=O)Nc1cccc(C(F)(F)F)c1,41,7,35,47*,1,32,51*
Cc1cc(C)cc(-n2cnc3cc(C(=O)O)ccc32)c1,9,0,-1,-3,-4,10,nt
CC[n+]1c(/C=C2/C=C(C)CC(C)(C)C2)sc2ccc(OC)cc21,30,-1,15,29,3,34,nt
O=C(NCCO)c1cc2c([nH]c3ccccc32)c(-c2ccccc2)n1,23,6,11,43*,1,15,14
COc1ccc(S(=O)(=O)N/N=c2\oc3c(OC)cccc3cc2S(=O)(=O)c2ccc(C)cc2)cc1OC,6,-19,23,-9,11,6,nt
C/C(=N/NC(=O)c1cc2ccccc2cc1O)C1C(=O)c2ccccc2C1=O,27,-21,13,47*,83*,20,32*
COc1cccc(-c2nnc3sc(-c4ccccc4)nn23)c1,40,nt,32,22,18,3,nt
O=c1cc(-c2ccccc2Cl)oc2cccc(O)c12,7,-12,14,-17,18,0,nt
CN(C)CC/C=C1/c2ccccc2Sc2ccc(Cl)cc21,-19,-10,46,41*!,4,20,27
CN(C)c1nc(OCCNC(=O)Nc2ccccc2)nc(N2CCCCC2)n1,21,-4,1,40*,-1,16,18
S=C(Nc1ccccc1)N1N=CCC1c1ccccc1 (configuration not stated),22,-25,6,46*,-5,12,25
COc1cccc(/C=C/C(=O)c2ccc(NC3=NCCCS3)cc2)c1,39,5,0,43*,9,38,37*
COc1ccc2[nH]c3c(c2c1)CCNC3C1CC=C(C)CC1 (configuration not stated),-14,-2,35,-23,-3,-12,nt
CC(NC(=O)c1ccc(F)cc1)c1nc2ccccc2n1Cc1ccccc1F (configuration not stated),27,11,4,42*,2,8,29*
Cc1noc(C)c1COc1ccccc1C(=O)N(C)Cc1ccc(C(C)(C)C)cc1,49,nt,-2,42*,nt,17,20
CN1OC(c2ccccc2)=C(CO)C1c1ccccc1 (configuration not stated),34,-7,-4,30,3,2,nt
Cn1nc(C(F)(F)F)c(-c2ccc(Br)cc2)c1NC(=O)c1ccco1,32,-14,13,40*,19,3,14
C=C1/C(=C\C=C2/CCC[C@]3(C)[C@@H]([C@H](C)/C=C/[C@@H](O)C4CC4)CC[C@@H]23)C[C@@H](O)C[C@@H]1O,41,nt,48,44*,9,10,26
c1ccc(C(CN2CCOCC2)c2ccccc2)cc1,-5,-9,2,9,4,-3,nt
Clc1cccc(C2Nc3cccc4cccc(c34)N2)c1Cl,48,11,26,42*,20,26,58*
CCn1c2ccccc2c2nc3ccccc3nc21,43,-44,-26,43*,10,7,35*
CCOc1ccc(CO/N=C/c2c(C)[nH]c(=O)[nH]c2=O)cc1,-8,10,11,-15,8,-4,nt
C[C@H]1C=CC(=O)O[C@H]1c1ccccc1,44,-1,-32,48*,1,36,52*
SMILES,tim23-1 inh,PfHsp90 yeast 2,NLRP3 yeast inh,tim10-1 inh,SKKanGAS inh,TIM10 inh,tim10-1 confirm
O=C(COC(=O)CCNS(=O)(=O)c1ccccc1)Nc1ccc(OC(F)F)cc1,11,4,12,12,nt,7,nt
COc1ccc(NC(=S)/N=C(\N)Nc2nc(C)c3ccc(C)cc3n2)cc1,13,nt,29,40*,-2,29,26
COc1cc(C#N)c(NC(=S)N2CCOCC2)cc1OC,-12,nt,9,5,-9,2,nt
CCOC(=O)C1CCCN(C2=NC(=O)/C(=C/c3ccc(OC)cc3)S2)C1 (configuration not stated),33,-6,10,47*,-5,20,31*
CCOC(=O)c1ccc(N=c2sc(C(=O)OC)cc(=O)n2-c2ccc(C(=O)OCC)cc2)cc1,20,-21,9,15,2,24,nt
CC(Sc1nnc(CN2CCCC2)n1Cc1ccccc1)C(=O)Nc1ccc(F)c(F)c1F (configuration not stated),nt,-3,nt,nt,nt,nt,nt
COc1cc(S(=O)(=O)N2CCN(c3ccccc3F)CC2)ccc1Cl,17,20,6,43*,-1,11,30
N#C/C(=C\c1cccc([N+](=O)[O-])c1)C(=O)NCc1cccnc1,31,-28,8,27,8,38,nt
CC(=O)NC(c1ccccc1)c1cc([N+](=O)[O-])c2cccnc2c1O (configuration not stated),-17,-23,28,25,34,27,nt
Cc1ccc(C(=O)N2CCN(c3ccc(NC(=O)c4ccc(Br)o4)cc3)CC2)cc1,31,4,21,52*,-1,34,31*
O=C(COC(=O)C(O)c1ccccc1)NC12CC3CC(CC(C3)C1)C2 (configuration not stated),16,-20,14,13,-13,6,nt
CC(O)[C@H]1CNC(=O)C(=O)N1CCC12CC3CC(CC(C3)C1)C2 (some centres not stated),1,14,5,2,4,7,nt
N#Cc1ccc(NC(=O)COc2ccc(-n3cnnn3)cc2)cc1,10,-4,9,9,nt,-5,nt
COc1cccc(-c2c(NC(=O)c3ccco3)oc3ccc(Cl)cc3c2=O)c1,17,0,10,22,7,4,nt
O=C(Nc1cc(F)ccc1F)N1CCN(c2ccnc3cc(Cl)ccc23)CC1,21,-8,33,22,-3,11,nt
CC(C)(C)c1ccc(-c2nc(N)nc(N)n2)cc1,11,nt,19,8,-3,16,nt
CC1=C(SCc2ccccc2)C(=O)c2ccccc2C1=O,nt,0,nt,nt,nt,nt,nt
CCNC(=S)NNC(=O)c1cc(C)nc2ccccc12,-2,9,4,-3,1,6,nt
